The list is not random: actives were taken first. Their share in the collection is about 8.2%.
ELG1 DNA repair: qHTS screen for small molecules that inhibit ELG1-dependent DNA repair in human embryonic kidney (HEK293T) cells expressing luciferase-tagged ELG1; HEK293T ELG1-luciferase reporter, luminescence, 16 h; DNA damage induced by 5-fluorouridine; Potency, µM (top dose mostly 46.1 µM), without a hit: at the highest dose activity change, negative = inhibition, usual class: inhibitors; 330,000 compounds, 2.3% hits; also: % is scaled to controls: 0 for no effect and ±100 for the full control effect; nearly all actives have a fitted effect of over 55% in size
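Step one: seed 2,000 cells per well. Step two: pin-transfer compound or DMSO alongside 5-fluorouridine. Step three: incubate 16 hr, 37 °C, 5% CO2. Step four: add ONE-Glo, wait 30 min, read luminescence.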
KB-3-1 cytotox: qHTS assay for MDR1-selective chemotherapeutics: Primary screen using the parental adenocarcinoma cell KB-3-1. KB-3-1 viability, CellTiter-Glo ATP luminescence, 72 h. Potency, µM (highest dose often 46.1 µM), usual class: cytotoxic. 400,000 compounds, 1.4% hits. AID 1347075, 2019; also: % is scaled to controls: 0 for no effect and ±100 for the full control effect; nearly all actives have a fitted effect of over 60% in size
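Luminescent ATP read-out (CellTiter-Glo) measures survival of drug-naive KB-3-1 cells after 72 h compound exposure at 37 °C. Titration series was screened from lowest to highest concentration, with DMSO vehicle plates as background controls.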
SW480 rereplic: A quantitative high throughput screen for small molecules that induce DNA re-replication in SW480 colon adenocarcinoma cells. SW480 DNA re-replication, Hoechst DNA content imaging, 48 h. Potency, µM (doses to about 46.1 µM), for inactives: top-dose re-replication activation, actives largely listed as activators. 340,000 compounds, 1.8% hits. AID 624297, 2012; also: % of control where 0% means no effect; nearly all actives have a fitted effect of over 55% in size
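DNA re-replication was detected as more nuclei of elevated Hoechst intensity after 48 hr exposure to compound (23 nL pinned per well of 250 cells).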
KB-V1 MDR tox: qHTS assay for MDR1-selective chemotherapeutics: Primary screen using the drug-selected MDR subline cells KB-V1. KB-V1 MDR cells viability, CellTiter-Glo, 72 h. Potency, µM (highest dose often 46.1 µM), actives largely listed as cytotoxic. 400,000 compounds, 3.4% hits. AID 1347076, 2019; also: % is scaled to controls: 0 for no effect and ±100 for the full control effect; nearly all actives have a fitted effect of over 60% in size
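Cells of the MDR subline KB-V1 are plated, dosed with compound at multiple concentrations, and incubated 72 h at 37 degrees C; CellTiter-Glo is then added and luminescence read after 10 min.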
MCF10A rerep: A quantitative high throughput screen for small molecules that induce DNA re-replication in MCF 10a normal breast cells; 350,000 compounds, 2.9% hits; MCF 10A DNA re-replication, Hoechst nuclear intensity, 48 h; Potency, µM (top dose mostly 46.1 µM), without a hit: top-dose activity, positive = re-replication, usual class: activators; also: % of control where 0% means no effect; nearly all actives have a fitted effect of over 50% in size
Numbers without * were called inactive. Calls follow the shape of the dose curve; as a rule, active = well fitted curve in the direction sought with a large enough effect; inconclusive = small, poorly fitted or top-dose-only effect, or another doubt; inactive = no such curve, though single readings can be large; an effect the other way counts as inactive or inconclusive. Potency is read from the fitted curve at half-maximal effect.

For COc1ccc2nc(NC(=O)CSc3nccc(C)n3)sc2c1 the results were ELG1 DNA repair -24%, KB-3-1 cytotox inactive, SW480 rereplic -4%, KB-V1 MDR tox 23µM* and MCF10A rerep 14%.
For O=C(NCC1COc2ccccc2O1)C1CCN(S(=O)(=O)c2ccc(Cl)cc2)CC1 (centres undefined) the results were ELG1 DNA repair inconclusive, KB-3-1 cytotox inactive, SW480 rereplic 2%, KB-V1 MDR tox inactive and MCF10A rerep 12%.
For C[C@H](CO)N1C[C@H](C)[C@@H](CN(C)Cc2ccccc2)Oc2ccc(NC(=O)Cn3cnnn3)cc2C1=O the results were ELG1 DNA repair 9%, KB-3-1 cytotox inactive, SW480 rereplic 0%, KB-V1 MDR tox inactive and MCF10A rerep 1%.
For CCCc1cc(N2CCCC(C(=O)Nc3ccc(OC)cc3OC)C2)n2ncnc2n1 (centres undefined) the results were ELG1 DNA repair inconclusive, KB-3-1 cytotox inconclusive, SW480 rereplic -2%, KB-V1 MDR tox 3.7µM* and MCF10A rerep -5%.
Screening Cc1ccnc2c(Cl)ccc(Cl)c12 returned KB-3-1 cytotox inactive and KB-V1 MDR tox inactive.
For Cc1cccc(C)c1NS(=O)(=O)c1ccc(-c2cnc(C3CC3)o2)cc1 the results were ELG1 DNA repair 1%, KB-3-1 cytotox 0.023µM*, SW480 rereplic inconclusive, KB-V1 MDR tox 0.73µM* and MCF10A rerep inconclusive.
Screening CC(=O)c1c(C)oc2ccc(N(C(C)=O)S(=O)(=O)c3ccc(Cl)c([N+](=O)[O-])c3)cc12 returned ELG1 DNA repair inconclusive, KB-3-1 cytotox inconclusive, SW480 rereplic inconclusive, KB-V1 MDR tox inconclusive and MCF10A rerep 1.8µM*.
`O=C(c1cccc(NS(=O)(=O)c2ccccc2)c1)N1CCCCC1` gave ELG1 DNA repair inconclusive, KB-3-1 cytotox inactive, SW480 rereplic -53%, KB-V1 MDR tox inactive and MCF10A rerep 0%.
`CN(C)S(=O)(=O)Oc1ccsc1C(=O)Nc1cccc(Cl)c1` gave ELG1 DNA repair inconclusive, KB-3-1 cytotox inconclusive, SW480 rereplic -12%, KB-V1 MDR tox 21µM* and MCF10A rerep 10%.
`C=CCOC(=O)COc1ccc2c3c(c(=O)oc2c1)CCCC3` gave KB-3-1 cytotox inactive and KB-V1 MDR tox inactive.
CCOC(=O)c1cnn(-c2ccc(C(=O)Nc3cccc(C(C)=O)c3)cc2)c1N was read as KB-3-1 cytotox inactive and KB-V1 MDR tox inactive.
Screening COc1cccc(OC(=O)CSc2nnc(-c3cccs3)o2)c1 returned KB-3-1 cytotox inactive and KB-V1 MDR tox inactive.
`CC1CCCCN1CCCNC(=O)c1ccc2c(c1)sc1nc(-c3ccc(F)cc3)cn12` (centres undefined) gave KB-3-1 cytotox inactive and KB-V1 MDR tox 21µM*.
O=C(COc1coc(CN2CCN(c3ccc(F)cc3)CC2)cc1=O)NC1CCCCC1 was read as KB-3-1 cytotox inconclusive, SW480 rereplic -1%, KB-V1 MDR tox 4.1µM* and MCF10A rerep 8%.
For O=C(Nc1ccc(S(=O)(=O)N2CCCC2)cc1)c1ccc([N+](=O)[O-])cc1 the results were ELG1 DNA repair 9.2µM*, KB-3-1 cytotox inactive, SW480 rereplic -5%, KB-V1 MDR tox inactive and MCF10A rerep -2%.
`C=CCn1c(COc2ccc(OC)cc2)nnc1SCn1nnc2ccccc2c1=O` gave ELG1 DNA repair -8%, KB-3-1 cytotox inactive, SW480 rereplic -30%, KB-V1 MDR tox 21µM* and MCF10A rerep -67%.
Screening O=C(Nc1nc(-c2ccc(Cl)cc2)cs1)NC1CCCCC1 returned ELG1 DNA repair inconclusive, KB-3-1 cytotox inconclusive, KB-V1 MDR tox 13µM* and MCF10A rerep inconclusive.
For O=C(NCc1ccccc1)c1cc(C2COCCN2S(=O)(=O)c2ccccc2)on1 (centres undefined) the results were KB-3-1 cytotox inactive and KB-V1 MDR tox inactive.
`CCCCCCNC(=O)C(C#N)c1nc2ccccc2nc1N1CCOCC1` (centres undefined) gave ELG1 DNA repair -1%, KB-3-1 cytotox inactive, SW480 rereplic -4%, KB-V1 MDR tox inactive and MCF10A rerep -4%.
`Cc1ccc(OCC(=O)Nc2ccc(S(=O)(=O)Nc3onc(C)c3C)cc2)cc1` gave ELG1 DNA repair 7%, KB-3-1 cytotox inactive, SW480 rereplic -2%, KB-V1 MDR tox inactive and MCF10A rerep 11%.
For Cn1c(-c2ccc3c(c2)OCO3)cnc1NCc1ccccc1 the results were ELG1 DNA repair 17%, KB-3-1 cytotox inconclusive, SW480 rereplic inconclusive, KB-V1 MDR tox 13µM* and MCF10A rerep 26µM*.
Screening CC(C)CNC(=O)c1c(N)n(/N=C/c2cccnc2)c2nc3ccccc3nc12 returned ELG1 DNA repair -3%.
CC1(C)Cc2c(c(N3CCOCC3)nc3sc(C(N)=O)c(N)c23)CO1 was read as ELG1 DNA repair 5.2µM*, KB-3-1 cytotox inactive, SW480 rereplic -2%, KB-V1 MDR tox inactive and MCF10A rerep 4%.
O=C(Nc1ncccc1O)c1ccc(Cl)c(S(=O)(=O)N2CCCC2)c1 was read as KB-3-1 cytotox inactive and KB-V1 MDR tox inactive.
Screening CCN(CC)C(=S)S returned SW480 rereplic inconclusive and MCF10A rerep 6%.
`Cn1c(SCc2nc3ccccc3c(=O)[nH]2)nc2ccccc21` gave ELG1 DNA repair -1%, KB-3-1 cytotox inactive, SW480 rereplic 2%, KB-V1 MDR tox inconclusive and MCF10A rerep -27%.
For COc1ccc(-c2cc(C(=O)Nc3nc4c(C)cccc4s3)c3ccccc3n2)cc1OC the results were ELG1 DNA repair inconclusive, KB-3-1 cytotox inactive, SW480 rereplic 28%, KB-V1 MDR tox inactive and MCF10A rerep inconclusive.
